HIV TAR-Tat = TAR RNA-Tat peptide displacers, HIV-1, primary screen, biochemical, FRET, FAM/TAMRA-labeled Tat; HIV-1 TAR RNA, Tat peptide displacement FRET; hits give high values; z-score (no concentration beside the values); 0.6% of 100,000 active; AID 1259389, 2018; active means z-score of 3 or more in at least 2 runs
CDC25B CDK2 inh = primary biochemical HTRF screen for blockers of M-phase inducer phosphatase 2 binding to CDK2/cyclin A. P30305+P24941. HTRF CDC25B-CDK2/CyclinA binding, anti-His/anti-Flag; hits give high values. z-score (concentration not given with the values). 0.72% of 94,000 active. AID 1259370, 2018; in the data active means z-score above about 3.2
Numbers without * were called inactive; x = no result shown. Compounds with a hit are over-represented: about 0.86% of the library has one in this group of screens.

SMILES	HIV TAR-Tat	CDC25B CDK2 inh
Cc1ccc2c(c1)-c1cc(C)nn1C(c1cccc(O)c1O)N2 (stereo unspecified)	19*	1.8
CCNc1cc(N2CCN(C)CC2)c2noc3c2c1C(=O)c1ccccc1-3	0.06	-2.6
Cn1c(C(=O)NCc2ccccn2)cc2c(=O)n3ccccc3nc21	x	-0.05
O=C(O)c1ccc(-c2cc(C(=O)O)c3c(-c4ccccc4)[nH]nc3n2)cc1	1.8	x
COc1cc(CNc2ccc3[nH]c(=O)[nH]c3c2)cc(Br)c1OC	-0.05	8.7*
Cc1ccc(CSc2nc(=O)c3c(n2C)NC(=O)CC3c2ccc(O)c(O)c2)cc1 (stereo unspecified)	26*	-0.12
CCCCN(CC)CCCNC(=O)c1sc2nc3n(c(=O)c2c1C)CCCCC3	0.81	x
Fc1ccc(NCc2ccncc2)cc1	1.1	15*
c1cc(CNc2ccc3c(c2)OCO3)ccn1	0.91	0.08
CCc1nnc2c(Nc3ccc(Br)cc3)nc3ccccc3n12	-1.5	x
CCCCNc1nc(Oc2ccc(=O)[nH]n2)nc(N(CC)CC)n1	1.4	-1.9
Oc1ccc2c(c1)O[C@H](c1ccc(O)c(O)c1)[C@@H](O)C2	3.1	x
Cc1ccc(C)c(N2CCN(c3cc(C(=O)O)c4cc(N)ccc4n3)CC2)c1	-5	x
COc1ccc(NC(=O)C(C)SC2=Nc3ccccc3C3=NC(C(C)C)C(=O)N23)cc1 (stereo unspecified)	1.2	x
COc1ccc(-c2noc(-c3nnn(-c4ccc(C)c(C)c4)c3N)n2)cc1	4.7*	x
COc1ccc(NC(=O)NC(C)c2c(-n3cccc3)sc3c2CCCC3)cc1OC (stereo unspecified)	0.45	11*
CCOC(=O)Cn1cnc2nn(-c3ccccc3)cc2c1=O	5.1*	3.6
CCN(CC)C(=O)c1oc2ccccc2c1NC(=O)C(C)C	0.82	x
Cc1cc(C)cc(OCc2cc(=O)n3oc(C)cc3n2)c1	0.64	-0.7
Cc1ccc(Cc2nnc(-c3cc(N)ccc3F)o2)cc1	34*	x
N=C1C(c2nc3ccccc3[nH]2)=C(O)CN1c1ccc(S(N)(=O)=O)cc1	4.4*	-2
CC12OC(C(Br)C1Br)C1C(=O)OC(=O)C12 (stereo unspecified)	x	6.1*
O=C1c2cccc(O)c2C(=O)c2c(O)cccc21	3.1	x
O=c1c2ccccc2n2c(-c3cc(Br)cs3)nnc2n1Cc1ccc(F)cc1	0.74	-1.8
CCOC(=O)c1ccc2nc(/N=C/NO)sc2c1	x	-0.61
SMILES	HIV TAR-Tat	CDC25B CDK2 inh
Cn1c(=O)c2cc(C(=O)N3CCN(C(=O)c4ccco4)CC3)sc2c2ccccc21	0.99	-1.5
O=C1CCC(=O)N1CCCn1c2ccccc2c2nc3ccccc3nc21	1	14*
O=c1c(-c2ccc(O)cc2)coc2cc(O)cc(O)c12	3.1	-2.5
COc1ccc(-c2noc(CN3CCCCC3)n2)cc1OC	2	-0.8
FC(F)(F)C(=C(NC(=S)N1CCCCCC1)C(F)(F)C(F)(F)F)C(F)(F)F	x	5.7*
O=C(CN1C(=O)c2cccc3cccc1c23)NCc1ccccn1	0.42	-0.95
Cc1c(C2=CCN(S(=O)(=O)c3cnc[nH]3)CC2)c2ccccc2n1Cc1ccc(F)cc1	-1.5	x
Cc1cc2c(n1-c1ccc(C(=O)O)cc1)CCCC2	1.3	-0.92
c1ccc(CCc2nc3ccccc3[nH]2)cc1	0.52	0.45
Cc1ccc(-c2nnn3c2nc(NCc2ccco2)c2ccccc23)cc1	1.2	-2
CSc1nnc(S/C(C(C)=O)=C(/C)O)s1	x	16*
N#Cc1cc2c(nc1SCc1ccccc1)CCCC2=O	x	-1.8
O=c1cc(CSc2ccc(Cl)cc2)nc2sc(-c3ccco3)nn12	1.6	-2.2
CSc1ccc(C2CC(=O)N3CN(c4cccc(C)c4)CSC3=C2C#N)cc1 (stereo unspecified)	-2.6	8.5*
Cc1ccc(NC(=O)c2cccc(C(=O)Nc3ccc(C)cc3C)c2)c(C)c1	x	-2.4
NCCCC(=O)N1c2ccccc2Sc2ccccc21	0.55	-1.1
Cc1ccccc1NC(=O)Nc1sc2nc3n(c(=O)c2c1C)CCC(C)CC3 (stereo unspecified)	0.07	12*
O=C(Oc1cc(OC(=O)c2ccccc2)c2c(c1)O[C@H](c1ccc(OC(=O)c3ccccc3)c(OC(=O)c3ccccc3)c1)[C@@H](OC(=O)c1ccccc1)C2)c1ccccc1	-0.12	x
O=S(=O)(c1ccc(-n2cccn2)cc1)N1CCN(C2CCCCC2)CC1	0.45	x
Cc1nnc(NC(=O)c2cc(-c3ccc(Cl)cc3)nc3ccccc23)s1	x	-4.8
CCc1ccc(NS(=O)(=O)c2ccc3c(c2)oc(=O)n3C)cc1	0.83	0.59
CCN(CC)C(=O)c1sc(NC(=O)c2cc(-c3ccc(C)o3)nc3ccccc23)c(C(N)=O)c1C	8.5*	0.85
CCCCn1c(=O)c2c(nc3n2CCN3c2ccc(C)cc2)n(C)c1=O	1	x
OCCNc1ncnc2oc(-c3ccccc3)c(-c3ccccc3)c12	x	-0.71
CCCCN1CCS(=O)(=O)c2c(Cl)c(N3CCOCC3)nc(Oc3ccc(F)cc3)c21	0.06	7.8
SMILES	HIV TAR-Tat	CDC25B CDK2 inh
CCn1cnc2cc(NCc3ccco3)ccc21	0.58	16*
O=C(CCc1nc(-c2ccco2)no1)Nc1ccncc1	1.2	6.6
CCOC(=O)c1[nH]c(C)c(C(=O)NCCC2=CCCCC2)c1CC	1.5	x
COC(=O)c1c(SCC(=O)Nc2ccc(F)c(F)c2)[nH]c2ccc(Cl)cc2c1=O	-0.18	x
O=C(c1ccco1)N1CCN(S(=O)(=O)c2ccc(F)cc2)CC1	17*	x
O=C(O)CN1C(=O)/C(=C\c2ccc(-c3cccc4c3C(=O)c3ccccc3C4=O)o2)SC1=S	x	10*
CN1CCc2cc(O)c(O)cc2C1Cc1ccc(O)c(O)c1 (stereo unspecified)	38*	x
CCOC(=O)c1cc(C#N)c(Oc2ccccc2)nc1C(F)(F)F	x	22*
O=C(O)CNC(=O)CCCCC(=O)NCC(=O)O	x	10*
Cc1ccc2cc(-c3noc(-c4ccco4)n3)c(=O)[nH]c2c1	0.78	2
O=C(O)Cn1ncn2c(c(-n3cccc3)c3c4c(sc32)CCCC4)c1=O	2.4	6.1
Nc1cccc2nsnc12	x	-2.1
COc1cc(NC(=O)C(C)CS(=O)(=O)c2ccc3c(c2)NC(=O)C(C)S3)cc(OC)c1 (stereo unspecified)	15*	x
O=C(NCc1cccn1Cc1ccccc1F)Nc1ccccc1Br	1.4	x
O=C(O)CSc1ccc(F)cc1	0.74	x

Source: PubChem
